Measured values published in PubChem BioAssay (NCI).
The panel holds about 83,000 compounds, 20% with a hit somewhere; the sample as a whole holds those more often.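 The test compound was applied at a single concentration to cells in 96-well plates for 48 hours, and percent growth was recorded.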 The source made the active and inactive calls. The calls were made as follows: active = growth percent below 10; inactive = the rest.

What was measured:
Assay in all cases: NCI-60 one-dose screen, 48 h (100 = growth as untreated, 0 = no growth, -100 = all killed)
Settings in all cases: 10 µM unless noted
T-47D breast = system: T-47D breast
BT-549 breast = system: BT-549 breast
MDA-MB-435 melanoma = system: MDA-MB-435 melanoma
SW-620 colon = system: SW-620 colon
MCF7 breast = system: MCF7 breast
HCT-116 colon = system: HCT-116 colon
HCC-2998 colon = system: HCC-2998 colon
KM12 colon = system: KM12 colon

Row | Compound | growth (T-47D breast) | growth (BT-549 breast) | growth (MDA-MB-435 melanoma) | growth (SW-620 colon) | growth (MCF7 breast) | growth (HCT-116 colon) | growth (HCC-2998 colon) | growth (KM12 colon)
1 | CCN(CC)CC[n+]1cc2cc(OC)c(OC)cc2c2ccc3cc4c(cc3c21)OCO4 | 16.2% (inactive) | -4.72% (active) | 24.6% (inactive) | 9.98% (active) | 11.5% (inactive) | -83% (active) | 18.7% (inactive) | -82.2% (active)
2 | N#Cc1c(-c2ccccc2)nc2c(c(-c3ccccc3)nn2-c2ccccc2)c1-c1ccc(O)cc1 | 35.3% (inactive) | 59.7% (inactive) | 51.5% (inactive) | 16.5% (inactive) | 14.8% (inactive) | 34.8% (inactive) | 72% (inactive) | 47.1% (inactive)
3 | OC(c1ccc(F)c(C(F)(F)F)c1)c1cnccc1NC1CCCCC1 (configuration not stated) | 41.5% (inactive) | 90.5% (inactive) | 78.5% (inactive) | 58.3% (inactive) | 58.4% (inactive) | 36.4% (inactive) | -51% (active) | 70.6% (inactive)
4 | O=S(=O)(NCCNc1nccc(-c2c(-c3cccc(F)c3)nc3sccn23)n1)c1ccccc1 | 18.8% (inactive) | 50.4% (inactive) | 17.4% (inactive) | 44.5% (inactive) | 21.7% (inactive) | 22.7% (inactive) | 66.4% (inactive) | 28.8% (inactive)
5 | Oc1cccc(CCc2ccc(Oc3cc(CCc4cccc(O)c4)cc(O)c3O)cc2)c1 | 73% (inactive) | 82% (inactive) | 68.6% (inactive) | 79% (inactive) | 77.8% (inactive) | 73.2% (inactive) | 92% (inactive) | 81.5% (inactive)
6 | O=[N+]([O-])c1ccc(NC(=S)N/N=C/c2cc3ccccc3n3nnnc23)cc1 | 46.5% (inactive) | 80.4% (inactive) | 82.4% (inactive) | 24.4% (inactive) | 13.8% (inactive) | 61.3% (inactive) | 54% (inactive) | 66.9% (inactive)
7 | Cc1cnc(C(=O)Nc2nc3ccc(S(=O)(=O)Nc4ccc(C5(C(F)(F)F)CC5)cc4)cc3[nH]2)cn1 | 21.6% (inactive) | 40.6% (inactive) | -77.5% (active) | 15% (inactive) | 17.4% (inactive) | 19.5% (inactive) | 42.4% (inactive) | 16% (inactive)
8 | CCOC(=O)CC1CSC(N/N=C/c2ccc(-n3cccn3)cc2)=N1 (configuration not stated) | 106% (inactive) | 116% (inactive) | 110% (inactive) | 106% (inactive) | 98.1% (inactive) | 98.7% (inactive) | 103% (inactive) | 103% (inactive)
9 | CCCNC(=O)Oc1ccc(/C(=C(\C)c2ccccc2)c2ccc(OCCCN(C)C)cc2)cc1 | 33.3% (inactive) | 83% (inactive) | 63% (inactive) | 90% (inactive) | 21.7% (inactive) | 54.2% (inactive) | 64.8% (inactive) | 67.2% (inactive)
10 | COc1cc(/C=C\c2cc(OC)c(OC)c(OC)c2)cc(N)c1OC | 82.8% (inactive) | 75.9% (inactive) | 1.87% (active) | 75% (inactive) | 85.4% (inactive) | 79.1% (inactive) | 73.1% (inactive) | 54.9% (inactive)
11 | COc1ccc2c(c1)oc1c(C)c3c(c(C)c12)C(=O)N(N)C3=O | 44.3% (inactive) | -43.5% (active) | 36.8% (inactive) | 29.4% (inactive) | 57.3% (inactive) | -13% (active) | 64.6% (inactive) | 22% (inactive)
12 | COc1cc2c(=O)n(CCN(C)C)c3c4cc5c(cc4ccc3c2cc1OC)OCO5 | -20.5% (active) | 1.42% (active) | -65.4% (active) | -17.9% (active) | 7.27% (active) | -7.98% (active) | -58.1% (active) | -25.2% (active)
13 | CCCC/C=N/NC(=S)NCc1ccccc1 | 88.3% (inactive) | 102% (inactive) | 98.4% (inactive) | 96.1% (inactive) | 87.7% (inactive) | 90.9% (inactive) | 109% (inactive) | 104% (inactive)
14 | COc1cc2c(=O)n(CCN)c3c4cc5c(cc4ccc3c2cc1OC)OCO5 | 27.1% (inactive) | 35.2% (inactive) | -91% (active) | -75.6% (active) | 17.6% (inactive) | -70.9% (active) | 44.9% (inactive) | -64% (active)
15 | O=C1c2ccc3c4c(ccc(c24)C(=O)N1CCCNCc1ccccc1F)C(=O)N(CCCNCc1ccccc1F)C3=O | -27.9% (active) | -85.4% (active) | -74.3% (active) | -73.3% (active) | -80.5% (active) | -37.7% (active) | -93.1% (active) | -76.1% (active)
16 | O=C1c2cccc3c(-c4ccc5c(c4)ncn5C4CCCCC4)ccc(c23)C(=O)N1CCO | 68% (inactive) | 95.2% (inactive) | 109% (inactive) | 104% (inactive) | 97.8% (inactive) | 80% (inactive) | 93.2% (inactive) | 86.7% (inactive)
17 | COc1cc2c(=O)n(CCCN(C)C)c3c4cc5c(cc4ccc3c2cc1OC)OCO5 | 85.8% (inactive) | 47.8% (inactive) | 67.6% (inactive) | 38.6% (inactive) | 25.3% (inactive) | 30.6% (inactive) | 86.8% (inactive) | 47.8% (inactive)
18 | C=C1C(=O)O[C@H]2[C@H]1CC/C(CNC(=O)c1cccc3ccccc13)=C\CC[C@@]1(C)O[C@@H]21 | 46% (inactive) | 46.9% (inactive) | 40.2% (inactive) | 16.5% (inactive) | 24.4% (inactive) | -21.6% (active) | 88% (inactive) | 83.2% (inactive)
19 | O=C(Nc1cccc(C(=O)N2CCc3ccc(Cl)cc32)c1)c1ccco1 | 33.6% (inactive) | 37.2% (inactive) | -2.72% (active) | 29.8% (inactive) | 21.6% (inactive) | 18.9% (inactive) | 68% (inactive) | 33.6% (inactive)
20 | Cc1nc(N)nc(N[C@@H](C)c2nc3cccc(NCc4ccc(C(=O)NO)cc4)c3c(=O)n2-c2ccccc2)n1 | 22.3% (inactive) | 99% (inactive) | 64.7% (inactive) | 49.5% (inactive) | 74.9% (inactive) | 56.3% (inactive) | 98% (inactive) | 92.9% (inactive)
21 | CN1C(N2CCN(S(=O)(=O)c3ccccc3)CC2)=NS(=O)(=O)c2ccccc21 | 101% (inactive) | 119% (inactive) | 109% (inactive) | 123% (inactive) | 91.1% (inactive) | 109% (inactive) | 101% (inactive) | 91.5% (inactive)
22 | COc1cc2nc(-c3ccc(C(F)(F)F)cc3)cc(OCCN3CCCCC3)c2cc1OC | 85.1% (inactive) | 40.4% (inactive) | 90.5% (inactive) | 98.8% (inactive) | 79.5% (inactive) | 45.8% (inactive) | 76.7% (inactive) | 80.3% (inactive)
23 | CC(=O)c1cc2c(N)c(C(=O)Nc3cccc4ccncc34)sc2nc1C | 97.1% (inactive) | 102% (inactive) | 6.83% (active) | 101% (inactive) | 83.7% (inactive) | 102% (inactive) | 107% (inactive) | 101% (inactive)
24 | CN1C(=O)NC(c2ccc3c(c2)OCO3)C=C1c1ccccc1 (configuration not stated) | 78.6% (inactive) | 90% (inactive) | 97.5% (inactive) | 78.3% (inactive) | 49.9% (inactive) | 78% (inactive) | 110% (inactive) | 88.2% (inactive)
25 | Cc1nn(-c2ccccc2)c(Oc2c(Cl)cccc2Cl)c1/C=N/N=c1\sc2ccccc2n1C | 47.2% (inactive) | 63.6% (inactive) | 64.6% (inactive) | 34.7% (inactive) | 45.5% (inactive) | 30.1% (inactive) | 71.4% (inactive) | 44.3% (inactive)
26 | Cc1cc2nc3c4cc([N+](=O)[O-])ccc4n(CCN(C)C)c3nc2cc1C | 10.6% (inactive) | 31.7% (inactive) | -32.2% (active) | -5.68% (active) | 4.74% (active) | 2.59% (active) | -37.2% (active) | 5.62% (active)
27 | Cc1ccc(-n2nc3c(c(C#N)c2=O)CC(c2ccccc2[N+](=O)[O-])C([N+](=O)[O-])=C3O)cc1 (configuration not stated) | 65.5% (inactive) | 93.2% (inactive) | 96.7% (inactive) | 89.1% (inactive) | 55.4% (inactive) | 86.9% (inactive) | 116% (inactive) | 82.3% (inactive)
28 | COc1ccc(/C=C2\COc3ccc(-c4ccccc4)cc3C2=O)c(OC)c1 | 68.1% (inactive) | 91.2% (inactive) | 119% (inactive) | 92.9% (inactive) | 76.9% (inactive) | 75.7% (inactive) | 75.4% (inactive) | 97.7% (inactive)
29 | Cn1cc(-c2nc(-c3c[nH]c4c(Cl)nccc34)cs2)c2cc(F)ccc21 | 48.6% (inactive) | 118% (inactive) | 98.6% (inactive) | 102% (inactive) | 68.1% (inactive) | 105% (inactive) | 119% (inactive) | 96.4% (inactive)
